High-throughput results (PubChem)
PABP FP inh: PABP poly(A) RNA binding inhibitors, primary screen, biochemical, fluorescence polarization, uHTS; 290,000 tested, 1% active; AID 2014, 2009; calls only at 35 µM;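 further: calls also rest on retests at 20 µM and on dose response follow-up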
eIF4H FP inh: human eIF4H binding inhibitors, primary screen, translation initiation inhibitor project, biochemical, uHTS, fluorescence polarization; eIF4H fluorescence polarization binding assay; 290,000 tested, 0.94% active; Eukaryotic translation initiation factor 4H (Homo sapiens), Q15056; inhibition, % at 35 µM; AID 2012, 2009;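 further: calls also rest on retests at 20 µM and on dose response follow-up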
EBV gp42 block: Epstein-Barr virus gp42 inhibitors, primary screen, biochemical, uHTS, fluorescence polarization. inhibition, % (tested at 21.74 µM). Glycoprotein 42 (Epstein-Barr virus (strain AG876)), Q1HVG2. 220,000 tested, 0.42% active. Fluorescence polarization binding assay, mP read-out; in the data active means inhibition above about 50%
MEX-5 binding: MEX-5 zinc finger RNA-binding disruptors – biochemical, C. elegans, fluorescence polarization, MLPCN library, primary screen. Zinc finger protein mex-5 (Caenorhabditis elegans), Q9XUB2. MEX-5/FITC-TCR2 RNA binding; hits give low values. activity score (negative = inhibition of binding), % at 10 µM. 300,000 tested, 0.38% active. AID 1832, 2009;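 active means inhibition past about -25% in most replicates, and total fluorescence under double the plate's negative control median, limit read from the data; inconclusive means replicates evenly split on the limit, or fluorescence at least double controls; inactive means too little inhibition in most replicates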
Target sequence (Q9XUB2 whole entry, looked up): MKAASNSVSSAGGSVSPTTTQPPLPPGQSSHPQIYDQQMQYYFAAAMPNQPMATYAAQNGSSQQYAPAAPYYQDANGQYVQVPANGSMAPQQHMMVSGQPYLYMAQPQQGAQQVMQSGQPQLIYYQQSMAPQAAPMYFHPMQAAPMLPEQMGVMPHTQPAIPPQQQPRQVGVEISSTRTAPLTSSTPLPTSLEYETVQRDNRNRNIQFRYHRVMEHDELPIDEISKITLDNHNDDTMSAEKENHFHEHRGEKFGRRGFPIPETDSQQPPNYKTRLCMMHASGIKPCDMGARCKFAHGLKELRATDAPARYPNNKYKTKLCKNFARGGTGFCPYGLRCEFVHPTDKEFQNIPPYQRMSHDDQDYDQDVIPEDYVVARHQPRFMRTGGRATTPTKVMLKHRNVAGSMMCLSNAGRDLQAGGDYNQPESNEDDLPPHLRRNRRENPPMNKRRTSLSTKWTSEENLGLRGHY
MLLE-PAM2 inh: inhibitors of PABP1 MLLE–PAM2 peptide binding, primary screen, biochemical, fluorescence polarization, FITC-PAM2, GST-MLLE; inhibition, % at 20 µM; AID 588489, 2011; 360,000 tested, 0.36% active; Polyadenylate-binding protein 1 (Homo sapiens), P11940; in the data active means inhibition above about 35%, passing the limit was not always enough
Of the large screens only hits and unclear results are named; the others gave an inactive call. Sampled rows, rich in hits. Any-hit rate of the full collection: about 1.8%. Unless noted, how the calls were made is not given here.

COC(=O)CSc1nc(SC)nc2c1sc1nc(-c3ccco3)c3c(c12)CC(C)(C)OC3	none (no result: PABP FP inh, eIF4H FP inh, EBV gp42 block, MEX-5 binding)
COc1ccccc1NC(=O)CSc1nc(N)c(C#N)cc1C#N	eIF4H FP inh 87
CCN1CCN(CCNC(=O)c2cc(Cl)c(NC(=O)C3=C(C)OCCS3)cc2OC)CC1	none (no result: EBV gp42 block)
COc1ccc(NC(=O)/C(C#N)=C/c2ccc(-c3ccccc3C(=O)O)o2)cc1	none (no result: EBV gp42 block)
CCC1(CC)NC(=O)N(CC(=O)Nc2sc3c(c2C(N)=O)CCC3)C1=O	PABP FP inh active, eIF4H FP inh 79.2
COc1ccc(OC)c(CN2CCN(C(=O)c3cccc(S(=O)(=O)N(C)c4ccccc4)c3)CC2)c1	none (no result: PABP FP inh, eIF4H FP inh, EBV gp42 block, MEX-5 binding)
COc1cccc(C=C2SC(=S)NC2=O)c1	none (no result: PABP FP inh, eIF4H FP inh, EBV gp42 block, MEX-5 binding)
CCOC(=O)C1=C(O)/C(=C/c2cn(CC(=O)N3CCCC3)c3ccccc23)SC1=Nc1ccccc1	MEX-5 binding -46.5
COc1ccc(C2=CC(c3ccc(F)cc3)n3nnnc3N2)cc1 (stereo not drawn)	MLLE-PAM2 inh 45.5
CCOc1ccccc1N1CCN(CC(=O)N(CC(C)C)c2c(N)n(CC(C)C)c(=O)[nH]c2=O)CC1	PABP FP inh active, eIF4H FP inh 9.0
Cc1ccc(OCC(=O)Nc2nnc(S(=O)(=O)N3CCCCC3)s2)cc1	PABP FP inh active, eIF4H FP inh 83 (no result: EBV gp42 block)
COc1ccc(CNC(=O)CCS(=O)(=O)c2ccc3nc(C)sc3c2)cc1	none (no result: PABP FP inh, eIF4H FP inh, EBV gp42 block, MEX-5 binding)
CCN(CC)CCN1C2=C(C(=O)CC(C)(C)C2)C(c2cccc(F)c2)C2=C1CC(C)(C)CC2=O	EBV gp42 block 140
CC1CC(C)(C)NC(=S)N1CCCC(=O)Nc1ccc(Cl)cc1 (stereo not drawn)	PABP FP inh active, eIF4H FP inh active
O=C(O)c1ccccc1NS(=O)(=O)c1ccc(NNC(=S)Nc2ccc(OC(F)F)cc2)c([N+](=O)[O-])c1	MEX-5 binding -42.5
O=C(Nc1ccccc1)c1ccc2nc(-c3ccco3)c(-c3ccco3)nc2c1	PABP FP inh active, eIF4H FP inh 100
Cc1ccc(CN2C(=O)C(C)Sc3ccc(C#N)cc32)cc1 (stereo not drawn)	none (no result: PABP FP inh, eIF4H FP inh, EBV gp42 block, MEX-5 binding)
COC(=O)c1cc(CNC(=O)c2ccc(N3CCCC3)c([N+](=O)[O-])c2)ccc1OC	PABP FP inh active (no result: EBV gp42 block)
CCCCNC(=O)c1sc(=S)n(-c2ccccc2OC)c1N	MLLE-PAM2 inh 45
O=C(O)COc1ccccc1C(Nc1ccccn1)c1cc(Cl)c2cccnc2c1O (stereo not drawn)	PABP FP inh active, eIF4H FP inh 54
CCCCN1CC(COCc2ccccc2)Oc2cccc(OCCN3C(=O)[C@@H]4[C@H](C3=O)C3C=C[C@H]4C3)c2S1(=O)=O (stereo partly drawn)	none (no result: PABP FP inh, eIF4H FP inh, EBV gp42 block, MEX-5 binding)
COc1ccc(C2C=C(c3ccc(Cl)cc3)Nc3nc(NC(C)=O)nn32)cc1 (stereo not drawn)	EBV gp42 block 106.3 (no result: MEX-5 binding, MLLE-PAM2 inh)
C[C@H](CO)N1C[C@H](C)[C@H](CN(C)C(=O)OCc2ccccc2)OCc2cnnn2CCCC1=O	none (no result: PABP FP inh, eIF4H FP inh, EBV gp42 block, MEX-5 binding)
CCOC(=O)c1ccccc1NC(=O)c1ccc2nc[nH]c2c1	none (no result: EBV gp42 block)
CN1/C(=C\C=O)C(C)(C)c2ccccc21	none
CCn1c2ccccc2c2cc(NC(=O)N3CCCCC3)ccc21	none (no result: PABP FP inh, eIF4H FP inh, EBV gp42 block, MEX-5 binding)
CC1(C)CC(N2CCN(Cc3ccccc3)CC2)=CC(=[N+]2CCCCC2)C1	none
c1ccc(Cc2nnc3n2CCCCC3)cc1	none
CCC(C)NC(=O)c1ccc(CSCc2ccc(Cl)cc2)o1 (stereo not drawn)	none (no result: EBV gp42 block)
O=C1OCCC1=COCCCCCCOC=C1CCOC1=O	none (no result: PABP FP inh, eIF4H FP inh, EBV gp42 block, MEX-5 binding)
Nc1ccc(O)cc1C(=O)OCC(=O)c1ccc(C2CCCCC2)cc1	PABP FP inh active, eIF4H FP inh 93
CCOc1cc(-c2ccc(N)c(OCC)c2)ccc1N	PABP FP inh active, eIF4H FP inh inconclusive, EBV gp42 block 145 (no result: MEX-5 binding)
Cn1c(=O)c(C(=O)COC(=O)c2cc(-c3ccco3)nc3ccccc23)c(N)n(CC2CC2)c1=O	none (no result: MLLE-PAM2 inh)
Cc1ccccc1N/C(=C(/C(Cl)=C(Cl)Cl)[N+](=O)[O-])n1nnc2ccccc21	none
Cc1cc(C)c2c(N)c(C(=O)c3ccc(Cl)cc3)sc2n1	none
CN1C(=O)CCS(=O)(=O)C1c1ccc(Cl)c(Cl)c1 (stereo not drawn)	none (no result: PABP FP inh, eIF4H FP inh, EBV gp42 block, MEX-5 binding)
CCC(C)NC(=O)c1ccc(CSCc2cccc(F)c2)o1 (stereo not drawn)	EBV gp42 block 109.5
COc1ccc2nc(N3C(=O)C(O)=C(C(=O)c4ccco4)C3c3ccc(OC)c(OC)c3)sc2c1 (stereo not drawn)	none (no result: PABP FP inh, eIF4H FP inh, EBV gp42 block, MEX-5 binding)
O=C1c2nc3cc(-c4ccco4)[nH]n3c(=O)c2CN1C1CCCCC1	PABP FP inh active, eIF4H FP inh 50.0
S=c1[nH]c2ccccc2n2c(=S)[nH]nc12	MEX-5 binding -42, MLLE-PAM2 inh 41 (no result: EBV gp42 block)
Cc1[nH]c2ccccc2c1C(c1ccccn1)c1c(C)[nH]c2ccccc12	PABP FP inh active, eIF4H FP inh 55
O=C(Nc1ccccc1)c1cc(C2CCCCN2C(=O)OCCF)on1 (stereo not drawn)	none (no result: PABP FP inh, eIF4H FP inh, EBV gp42 block, MEX-5 binding)
O=C(O)CNC(=O)CC1S/C(=N/N=C/c2ccccc2O)NC1=O (stereo not drawn)	none
Oc1c(C=Nc2ccccc2)sc(=S)n1Cc1ccccc1	PABP FP inh inconclusive, eIF4H FP inh inconclusive, MEX-5 binding -43
COc1ccc(CCNC(=O)c2sc(=S)n(C)c2N)cc1	MLLE-PAM2 inh 43
CCN(CCCNC(=O)C1CCN(S(=O)(=O)CC)CC1)c1cccc(C)c1	PABP FP inh active, eIF4H FP inh 90
O=C(CCc1nnc2ccc(NCc3ccco3)nn12)Nc1ccccn1	eIF4H FP inh 88 (no result: EBV gp42 block)
CC(C)NC(=O)C1(C)CCN1Cc1ccc(Cl)cc1 (stereo not drawn)	none (no result: PABP FP inh, eIF4H FP inh, EBV gp42 block, MEX-5 binding)
OC[C@@H]1CN(Cc2ccncc2)C[C@H](n2cnc3c(NC4CCCC4)ncnc32)O1	none (no result: PABP FP inh, eIF4H FP inh, EBV gp42 block, MEX-5 binding)
O=c1[nH]c2cc3c(cc2cc1CN(Cc1cccnc1)Cc1nnnn1Cc1ccco1)OCCO3	PABP FP inh active, eIF4H FP inh 71
COc1cc2c(cc1OC)CN(C(=O)Cn1ccccc1=O)CC2	eIF4H FP inh 79.3 (no result: EBV gp42 block)
COc1cc(C2C(C#N)=C(N)OC3=C2C(=O)CCC3)c([N+](=O)[O-])cc1OC (stereo not drawn)	PABP FP inh inconclusive, eIF4H FP inh inconclusive, EBV gp42 block 83, MEX-5 binding -63
COc1cc(CCC(=O)Nc2ccc(Br)c(C(F)(F)F)c2)cc(OC)c1OC	PABP FP inh active, eIF4H FP inh active
Cc1cc2nc3ccc(=[N+](C)C)cc-3sc2cc1N	PABP FP inh inconclusive, eIF4H FP inh inconclusive, MEX-5 binding -48
Cc1ccc(S(=O)(=O)N2C[C@H]3C(=O)C[C@@H](c4ccc(Cl)cc4)N(S(=O)(=O)c4ccccc4C)[C@H]3C[C@H]2c2ccc(Cl)cc2)cc1	none (no result: PABP FP inh, eIF4H FP inh, EBV gp42 block, MEX-5 binding)
CC1(C)CC(=O)C2=C(C1)OC(N)=C(C#N)C2c1cc2c(cc1[N+](=O)[O-])OCO2 (stereo not drawn)	eIF4H FP inh inconclusive, EBV gp42 block 94, MEX-5 binding -56
CC1(C(=O)Nc2cccc(Oc3ccccc3)c2)CCN1Cc1cccc2c1OCO2 (stereo not drawn)	none (no result: PABP FP inh, eIF4H FP inh, EBV gp42 block, MEX-5 binding)
O=C(/C(=C(/[O-])c1ccccc1)[n+]1ccccc1)c1ccc([N+](=O)[O-])cc1	none
CC1C(=O)NN=C1C(=O)N/N=C/c1ccco1 (stereo not drawn)	MEX-5 binding -26
COc1ccc(S(=O)(=O)N2CCC3CC2c2cc(N4CCOCC4)ccc23)cc1 (stereo not drawn)	none (no result: PABP FP inh, eIF4H FP inh, EBV gp42 block, MEX-5 binding)
CCOc1ccc(C(Nc2ccc(C)cc2)P2(=O)OCC(C)(C)CO2)cc1 (stereo not drawn)	PABP FP inh active, eIF4H FP inh 97.9
N#CCSc1nnc(CNc2ccc(F)cc2)o1	PABP FP inh active, eIF4H FP inh 111, MLLE-PAM2 inh 48
